Compound activity deposited in PubChem BioAssay by several laboratories.
RAD54 inh: inhibitors of human RAD54 branch migration; RAD54 Holliday junction branch migration, FAM/BHQ fluorescence; inhibition, % at 10.4 µM; 360,000 tested, 0.14% active;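 active means mean normalized replicate activity at least 40 and at least half of replicates scoring 40 or more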;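 further: 0% = median of neutral control wells and 100% = median of positive control wells; inhibitors cause a drop in the FAM fluorescence signal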
RAD52 anneal inh: inhibitors of human RAD52 DNA annealing; recombinant RAD52 DNA annealing, FRET fluorescence; 360,000 tested, 0.46% active; P43351; AID 651710; inhibition, % at 18.7 µM;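 active means every replicate showing at least 50% inhibition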
Target sequence (P43351 whole entry, looked up): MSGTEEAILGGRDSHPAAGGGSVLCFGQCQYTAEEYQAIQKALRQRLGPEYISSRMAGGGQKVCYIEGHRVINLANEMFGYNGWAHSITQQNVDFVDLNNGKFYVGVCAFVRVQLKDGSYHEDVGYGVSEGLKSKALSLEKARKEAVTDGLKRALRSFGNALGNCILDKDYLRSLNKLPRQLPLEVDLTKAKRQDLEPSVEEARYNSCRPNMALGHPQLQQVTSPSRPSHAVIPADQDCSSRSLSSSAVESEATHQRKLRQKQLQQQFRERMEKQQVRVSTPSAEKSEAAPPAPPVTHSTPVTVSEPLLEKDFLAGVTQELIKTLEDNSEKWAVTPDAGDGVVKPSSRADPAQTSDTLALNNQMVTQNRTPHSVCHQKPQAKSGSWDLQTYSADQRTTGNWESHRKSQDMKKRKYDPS
FID counter: displaces DNA intercalator in HCV helicase counter-screen | inhibition, % at 7.9 µM | DNA fluorescent intercalator displacement, fluorescence | AID 1845 | 290,000 tested, 0.17% active; in the data active means inhibition above about 37%;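 further: 0% = vehicle and 100% = reference compound; higher means more ethidium bromide displaced from hairpin DNA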
PREPL inh: inhibits the human prolyl oligopeptidase-like enzyme | recombinant PREPL, fluorescence polarization activity-based probe | AID 2751 | inhibition, % at 5.96 µM | 320,000 tested, 0.68% active; in the data active means inhibition above about 43%;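 further: 0% = enzyme with DMSO and 100% = wells lacking enzyme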
UBC13 inh: blocks human UBC13 polyubiquitin chain formation; TR-FRET; inhibition, % at 20 µM; 330,000 tested, 0.47% active; AID 485273; in the data active means inhibition above about 45%, passing the limit was not always enough
Target sequence (P61088 whole entry, looked up): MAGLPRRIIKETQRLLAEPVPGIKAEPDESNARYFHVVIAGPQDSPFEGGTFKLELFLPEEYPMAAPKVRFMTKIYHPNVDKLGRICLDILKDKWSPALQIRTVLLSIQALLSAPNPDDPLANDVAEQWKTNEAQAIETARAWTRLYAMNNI
MIN6 prolif: induces beta-cell replication in MIN6 cells; MIN6 cells proliferation, ATPlite luminescence, 48 h; cells starved in 0.2% serum; 100% = growth in 10% serum; 330,000 tested, 0.29% active; proliferation, % at 10 µM; AID 2380;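 active means compounds whose signal lies at least 3.5 SD above the mean of all wells on their plate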;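 further: 0% = DMSO-treated cells in low-serum medium and 100% = 10% serum control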
* hit, by the source's call; i = inactive; / = not tested or not shown; ! = not active in a repeat. Rows were chosen to be rich in hits. Some 1.3% of all compounds tested hit in one or more screens of this group.

SMILES | RAD54 inh | RAD52 anneal inh | FID counter | PREPL inh | UBC13 inh | MIN6 prolif
O=C(Nc1ccccc1)N1C[C@@H]2N[C@H](C1)[C@@H]2c1ccc(/C=C/c2ccccc2)cc1 | / | 72.2* | / | / | / | /
Cc1ccc(S(=O)(=O)N(C)C[C@H]2OCCCC[C@H](C)Oc3ccc(NS(=O)(=O)c4ccc(Cl)cc4)cc3C(=O)N([C@@H](C)CO)C[C@@H]2C)cc1 | -8.3 | 8.7 | / | / | / | /
CC(C)c1cn(CC[C@@H]2CC[C@@H](NC(=O)c3cccc(F)c3)[C@H](CO)O2)nn1 | 2.0 | -8.1 | / | / | / | /
O=C(NC1CCCCC1)N1CC2(C1)[C@H](c1ccccc1)[C@H](CO)N2CC1CC1 | / | -12.3 | / | / | / | /
O=C(C1CCC1)N1C[C@@H]2N[C@H](C1)C2c1ccc(-c2ccccc2F)cc1 (stereo not given in full) | / | 4.8 | / | / | / | /
COc1cc(O)c2c(c1)oc(=O)c1c3cc(O)c(O)cc3oc21 | / | 77.4* | / | / | / | /
COCCN=C1N[C@@H](c2cccc(C(F)(F)F)c2)C(C(=O)OC)=C(C)N1Cc1ccccc1 | 10.7 | -5.0 | 29.7 | 11.6 | 6.4 | -7.9
NC1=NC[C@H](Cc2ccccc2)N1CCc1cccc(F)c1 | -0.4 | 2.9 | / | -7.8 | 14.9 | 4.9
CCCCCc1nc(N)c(C#N)c(-c2ccco2)c1CCCC | 12.4 | / | -2.0 | -0.8 | 9.7 | 0.0
COc1ccc(-c2ccc(C3[C@@H]4CN(S(=O)(=O)c5cccc(C)c5)C[C@H]3N4)cc2)cc1 (stereo not given in full) | / | 70.7*! | / | / | / | /
Cc1cc(O)c(C=O)c2c1C(=O)Oc1c(CO)c(O)c3c(c1O2)C(O)OC3=O (stereo not given) | 25.9 | / | 17.0 | 44.8* | -19.3 | -3.3
COc1ccc(N(C(=O)Cc2cccs2)C(C(=O)NC2CCCC2)c2ccncc2)cc1 (stereo not given) | -8.4 | -1.1 | -29.4 | -6.9 | 2.7 | 0.4
COc1ccc(-c2ccc(C3[C@H]4CNC[C@@H]3N4C(=O)Nc3ccc(C(F)(F)F)cc3)cc2)cc1 (stereo not given in full) | / | 65.9*! | / | / | / | /
CCCCCCOc1ccc(C(=O)n2cnc(N)n2)cc1 | 2.0 | / | -4.5 | 71.6* | 7.6 | -1.5
C[C@@H]1CN([C@H](C)CO)C(=O)c2cc(NC(=O)Nc3ccc4c(c3)OCO4)ccc2O[C@H]1CN(C)C | 1.6 | 2.5 | / | / | / | /
Cc1ccc(C2OC34CCCCCC3C(C#N)(C(=N)O4)C2(C#N)C#N)cc1 (stereo not given) | / | -47.3 | -7.1 | 10.1 | 1.5 | 9.0*
O=S(=O)(Nc1ccc(Cl)cn1)c1ccc(Cl)cc1 | / | -7.0 | -2.5 | -1.2 | 1.4 | -2.9
CCC(=O)N(C)C[C@H]1Oc2cc(-c3ccccc3)ccc2S(=O)(=O)N([C@@H](C)CO)C[C@H]1C | 13.2 | 15.0 | / | / | / | /
CNc1ccc2c3c(cccc13)C(=O)N(C)C2=O | / | i | -8.7 | 63.5* | i | 1.7
C[C@H](CO)N1C[C@H](C)[C@H](CN(C)Cc2ccc3c(c2)OCO3)OCCCC[C@H](C)Oc2ccc(NS(=O)(=O)c3ccc(Cl)cc3)cc2C1=O | -7.0 | 62.6* | / | / | / | /
C[C@@H]1CCCCO[C@@H](CN(C)C(=O)Nc2ccccc2)[C@@H](C)CN([C@@H](C)CO)C(=O)c2cc(NS(=O)(=O)c3ccccc3)ccc2O1 | / | -18.4 | / | / | / | /
C[C@@H]1CN([C@H](C)CO)C(=O)c2cc(NC(=O)Nc3ccc(C(F)(F)F)cc3)ccc2O[C@H]1CN(C)S(C)(=O)=O | 2.3 | -0.7 | / | / | / | /
C[C@@H]1CCCCO[C@H](CN(C)C(=O)Nc2ccc(C(F)(F)F)cc2)[C@H](C)CN([C@@H](C)CO)C(=O)c2cc(N(C)C)ccc2O1 | -2.2 | 77.8* | / | / | / | /
COc1ccc(NC(=O)N2[C@@H]3CNC[C@H]2C3c2ccc(/C=C/c3ccccc3)cc2)cc1 (stereo not given in full) | / | 55.2* | / | / | / | /
O=S(=O)(c1ccccc1)N1C[C@@H]2N[C@H](C1)C2c1ccc(-c2ccccc2)cc1 (stereo not given in full) | / | 72.8*! | / | / | / | /
SMILES | RAD54 inh | RAD52 anneal inh | FID counter | PREPL inh | UBC13 inh | MIN6 prolif
COc1ccc(OCC(=O)Nc2c(C(=O)N(CCN(C)C)Cc3ccco3)oc3ccccc23)cc1 | 11.7 | 23.5 | 41.3* | -2.1 | 9.3 | -6.6
O=C(c1cc([N+](=O)[O-])ccc1Cl)N1CCN(c2ccc(F)cc2)CC1 | 4.8 | -15.3 | -2.4 | 45.0* | -7.0 | -3.5
Cc1ccc(NS(=O)(=O)c2cc(C(=O)N3CCCC3)ccc2C)cc1C | -0.6 | 0.7 | -27.3 | 0.8 | 7.5 | -3.0
CCOC(=O)c1cc(-c2ccc(C#N)cc2)nc2c1c(C)nn2CCC#N | / | / | -2.0 | 4.3 | 22.5 | 2.8
CCCN(CCC)CCNC(=O)C1CCN(Cc2nc(-c3ccc(Cl)cc3)oc2C)CC1 | -1.3 | / | 36.1 | 45.1* | 8.3 | -5.6
CCCC#Cc1ccc([C@@H]2[C@@H](CO)N3C(=O)CN(C(=O)c4cccnc4)C[C@H]23)cc1 | / | -8.3 | / | / | / | /
Cc1ccc(S(=O)(=O)Nc2ccc3c(c2)C(=O)N([C@H](C)CO)C[C@@H](C)[C@H](CN(C)C(=O)CCC(F)(F)F)OCCCC[C@@H](C)O3)cc1 | 1.9 | 16.3 | / | / | / | /
CO[C@H]1CN(C)C(=O)c2ccc(NC(C)=O)cc2OC[C@@H](C)N(Cc2nccs2)C[C@@H]1C | 2.9 | -5.0 | / | / | / | /
O=C(C[n+]1ccc(C(=O)N/N=C/c2ccc(OCc3ccccc3)cc2)cc1)c1ccccc1 | 7.8 | 2.6 | 7.1 | 50.4* | -1.6 | -0.6
Cc1ccc(NC(=O)C2CCCN(c3ncnc4c3nc3n4CCCCC3)C2)cc1Cl (stereo not given) | 13.7 | -6.1 | -26.9 | -8.7 | -1.0 | 0.4
COc1ccc(NC(=O)Nc2cccc3c2O[C@@H](CN(C)C(=O)NC2CCCCC2)[C@@H](C)CN([C@H](C)CO)C3=O)cc1 | 3.5 | -4.9 | / | / | / | /
C[C@@H]1CCCCO[C@H](CN(C)CC2CC2)[C@H](C)CN([C@@H](C)CO)C(=O)c2cc(NC(=O)Nc3ccccc3)ccc2O1 | 14.8 | 56.6* | / | / | / | /
CCC(=O)N1CC(=O)N2[C@H](CO)[C@H](c3ccc(C#Cc4cccc(OC)c4)cc3)[C@H]2C1 | / | -28.8 | / | / | / | /
Cc1ccc(S(=O)(=O)N2C[C@@H]3N[C@H](C2)C3c2ccc(-c3cccc(C#N)c3)cc2)cc1 (stereo not given in full) | / | 81.8*! | / | / | / | /
O=C(c1ccc(F)cc1)N1C[C@@H]2N[C@H](C1)C2c1ccc(/C=C/c2ccccc2)cc1 (stereo not given in full) | / | 65.1* | / | / | / | /
C[C@@H]1CN([C@H](C)CO)C(=O)c2cccc(NC(=O)NC3CCCCC3)c2O[C@H]1CN(C)Cc1ccc(Cl)c(Cl)c1 | 0.3 | -0.1 | / | / | / | /
COc1cccc(NC(=O)Nc2ccc3c(c2)C(=O)N(C)C[C@@H](OC)[C@@H](C)CN(CC2CC2)[C@H](C)CO3)c1 | 11.4 | 47.6 | / | / | / | /
COc1ccccc1NC(=O)N1CC[C@@H]2[C@H]1c1cc(-c3ccccc3)ccc1N(C)[C@@H]2CO | 16.8 | 51.9* | / | / | / | /
CCOc1cc(/C=N/NC(=O)COc2ccc(C)cc2)ccc1OC(=O)c1cccs1 | 1.7 | / | -15.9 | 19.1 | -9.8 | -4.5
CC(C)NC(=O)N(C)C[C@H]1Oc2c(NS(=O)(=O)c3ccccc3)cccc2C(=O)N([C@@H](C)CO)C[C@@H]1C | -13.4 | -3.1 | / | / | / | /
